In PubChem BioAssay:
The source made the active and inactive calls.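 Rule for the calls, unless noted: active = visual image review flags a hit and inhibition of aggregation exceeds 20%; inconclusive = visual hit but inhibition at or below 20%; inactive = no hit on visual image review.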

What was measured:
[1] = inhibitors of TNFa-induced NFkB p65 translocation, primary screen, imaging, HUVEC, MLSMR starter and 10KST1 sets (AID 438;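 active = inhibition above 20% together with a positive visual image hit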;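 note: compound added about 3h40 before a 20 min TNFalpha stimulation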;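 for inhibition: signal is the nuclear over cytoplasmic p65 intensity ratio per well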); details: HUVEC TNFa-induced p65 nuclear translocation; cell count: measured here: nuclei count (cytotoxicity indicator), at 2.08 µM; inhibition: at 2 µM, stronger effect = higher value, 0% TNFa-plus-vehicle, 100% no-TNFa wells
[2] = inhibitors of mutant huntingtin aggregation, primary screen, imaging, exon1htt(103Q)mCFP cells, high-content imaging (AID 483); details: exon1htt(103Q)mCFP cell line, aggregate imaging, at 2 µM; inhibition of aggregation: stronger effect = higher value; nuclei count: measured here: cell count, toxicity;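 note: compound exposure lasted 3 days before fixation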;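 for nuclei count: percent of the per-plate median nuclei count of sample wells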
[3] = inhibitors of E-selectin induction by TNFa, primary screen, imaging, HUVEC, immunofluorescence, MLSMR starter and 10KST1 sets (AID 487;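 active = visually confirmed hit in the image check and inhibition above 20%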;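 for inhibition: signal is fraction of cell area covered by stained E-selectin grains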;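 for nuclei count: 100% = median nuclei count of all wells on the same plate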); details: HUVEC TNFalpha-induced E-selectin immunofluorescence imaging, at 2 µM; inhibition: stronger effect = higher value; nuclei count: measured here: cell number, toxicity
[4] = target: Voltage-gated potassium channel subunit beta-2 (Rattus norvegicus) (UniProt P62483); assay: KvBeta enzyme negative modulators, primary screen, biochemical, NADPH fluorescence (AID 622;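 active = fluorescence slope higher than the sample average by over 3 SD, cut at about -0.22 in these data, passing the limit was not always enough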;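 note: slope of raw intensity against log time taken from 70 to 1610 s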); details: recombinant KvBeta, 4-cyanobenzaldehyde reduction, at 10 µM, stronger effect = higher value
Voltage-gated potassium channel subunit beta-2 (Rattus norvegicus), sequence (P62483 whole entry, looked up): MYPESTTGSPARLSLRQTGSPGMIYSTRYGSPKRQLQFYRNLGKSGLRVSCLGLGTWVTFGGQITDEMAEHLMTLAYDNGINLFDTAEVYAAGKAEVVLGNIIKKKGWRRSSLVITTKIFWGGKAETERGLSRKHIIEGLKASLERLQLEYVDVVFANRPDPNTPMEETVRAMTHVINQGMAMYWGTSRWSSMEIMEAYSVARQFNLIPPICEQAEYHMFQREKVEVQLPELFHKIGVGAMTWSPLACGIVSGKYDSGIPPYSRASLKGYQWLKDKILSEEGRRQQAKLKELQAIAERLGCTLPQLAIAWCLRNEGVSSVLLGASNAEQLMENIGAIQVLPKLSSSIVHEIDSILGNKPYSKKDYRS

[5] = target: Voltage-gated potassium channel subunit beta-2 (Rattus norvegicus) (UniProt P62483); assay: KvBeta positive modulators, primary screen, biochemical, NADPH fluorescence (AID 623;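 active = NADPH fluorescence slope more negative than the mean of all samples by about 3 SD, 99.7% confidence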;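 note: fluorescence intensity change per second fitted from 20 to 320 s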); details: Recombinant KvBeta, NADPH fluorescence decrease slope, 10 min; at 10 µM; stronger effect = lower value
[6] = target: Alpha-2C adrenergic receptor (Homo sapiens) (UniProt P18825); assay: modulators of alpha2C/GIRK thallium flux, primary screen, cell-based, HEK293 alpha2C/GIRK1/2 (AID 624;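 active = fluorescence slope after compound addition differing from the mean of all screened samples at 99.7% confidence, in either direction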;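 note: slope of fluorescence ratio to pre-addition baseline per second over 15 to 24 s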); details: thallium flux BTC fluorescence, at 10 µM, actives lie on both sides
Alpha-2C adrenergic receptor (Homo sapiens), sequence (P18825 whole entry, looked up): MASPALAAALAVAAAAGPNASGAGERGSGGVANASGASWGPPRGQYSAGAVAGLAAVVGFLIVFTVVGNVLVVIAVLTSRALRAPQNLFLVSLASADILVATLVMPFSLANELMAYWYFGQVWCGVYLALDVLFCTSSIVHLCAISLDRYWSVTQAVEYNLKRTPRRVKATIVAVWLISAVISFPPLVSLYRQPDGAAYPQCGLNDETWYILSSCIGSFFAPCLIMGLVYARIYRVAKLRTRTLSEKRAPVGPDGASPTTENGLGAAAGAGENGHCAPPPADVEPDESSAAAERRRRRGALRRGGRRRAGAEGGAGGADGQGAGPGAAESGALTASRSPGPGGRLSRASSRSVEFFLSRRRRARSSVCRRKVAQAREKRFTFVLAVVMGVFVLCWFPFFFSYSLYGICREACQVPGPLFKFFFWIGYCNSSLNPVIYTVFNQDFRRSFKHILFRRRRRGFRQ

[7] = inhibitors of Sendai virus-induced IRF3 signaling, primary screen, TLR/RLR signaling modifier project, cell-based, Sendai virus stimulus, luciferase, 10K MLSCN set (AID 602276;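 active = inhibition at or above 50% at 10 µM; inactive = inhibition below 50%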;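 note: firefly luciferase from ISG56 promoter only with Renilla not read in this screen; 0% = Sendai virus plus DMSO and 100% = medium plus DMSO without virus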); details: HEK293 RL24 IRF3 luciferase reporter, at 10 µM, stronger effect = higher value
[8] = inhibitors of poly I:C-induced TLR3 signaling, primary screen, cell-based, poly I:C stimulus, luciferase, 10K MLSCN set (AID 602277;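 active = inhibition of the reporter signal at or above 50%; inactive = inhibition below 50%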); details: HEK293-TLR3 RL24 IRF3 luciferase reporter, at 10 µM, stronger effect = higher value

Structure (SMILES) | cell count [1] | inhibition [1] | inhibition of aggregation [2] | nuclei count [2] | inhibition [3] | nuclei count [3] | fluorescence slope [4] | NADPH fluorescence slope [5] | slope [6] | inhibition [7] | inhibition [8]
CCC(c1nnnn1Cc1ccco1)N(CCc1ccccc1)Cc1cc2cccc(C)c2[nH]c1=O (stereo not drawn) | 788 | -8.4% (inactive) | -2.2% (inactive) | 86.2% | -19.1% (inactive) | 110% | -0.396 (inactive) | -1.9e-05 (inactive) | 0.00487 (inactive) | 25.2% (inactive) | 31.5% (inactive)
Cc1ccccc1OCCCN1C(=O)C(=O)c2cccc(C)c21 | 833 | 3.7% (inactive) | 5% (inactive) | 108% | -81.4% (inactive) | 113% | -0.575 (inactive) | -5e-05 (inactive) | 0.00604 (inactive) | 5.45% (inactive) | -4.08% (inactive)
CCC(C)c1ccc(NC(=O)c2cccnc2)cc1 (stereo not drawn) | 393 | 18% (inactive) | 2.8% (inactive) | 113% | -48.5% (inactive) | 130% | -0.395 (inactive) | 3e-05 (inactive) | 0.00669 (inactive) | -47.8% (inactive) | -142% (inactive)
O=C(Nc1ncc(Cc2ccccc2)s1)C1CCCO1 (stereo not drawn) | 455 | -3.3% (inactive) | 11% (inactive) | 109% | -1.5% (inactive) | 96.3% | -0.563 (inactive) | -1.3e-05 (inactive) | 0.00728 (inactive) | -58.5% (inactive) | -150% (inactive)
CCOc1ccccc1N(CC(=O)N1CCOCC1)S(=O)(=O)c1ccccc1 | 338 | 0.7% (inactive) | 0.9% (inactive) | 100% | 44.4% (inactive) | 98.7% | -0.428 (inactive) | -3e-06 (inactive) | 0.00315 (inactive) | -13.5% (inactive) | -26.2% (inactive)
Cc1cc(=O)n(CCO)c(O)c1C#N | 735 | 0.3% (inactive) | -6.8% (inactive) | 94% | -22.2% (inactive) | 110% | -0.351 (inactive) | 8.2e-06 (inactive) | 0.00309 (inactive) | 18.6% (inactive) | 15% (inactive)
C=CCN1C(=O)CS/C1=C(\C#N)S(=O)(=O)c1ccc(C)cc1 | 585 | 13.3% (inactive) | -5.1% (inactive) | 108% | -75.5% (inactive) | 104% | -0.481 (inactive) | -4.8e-05 (inactive) | 0.00449 (inactive) | 20% (inactive) | 28.5% (inactive)
O=C(CSc1nc2ccccc2s1)N1CCN(C(=O)c2ccco2)CC1 | 394 | 0.5% (inactive) | 10% (inactive) | 104% | -45.3% (inactive) | 102% | -0.377 (inactive) | 9e-06 (inactive) | 0.00381 (inactive) | 7.64% (inactive) | 22.8% (inactive)
Cc1ccc(NC(=O)c2ccco2)cc1NC(=O)CSc1nnc(-c2cccs2)n1C | 379 | -5.5% (inactive) | 16.8% (inactive) | 89.1% | 24.1% (inactive) | 98.1% | -0.394 (inactive) | -5.8e-05 (inactive) | 0.00449 (inactive) | 10.8% (inactive) | 14.1% (inactive)
CC(Sc1nc(-c2ccccc2)cc(C(F)(F)F)n1)C(=O)N1CCC(C(N)=O)CC1 (stereo not drawn) | 446 | 7.2% (inactive) | 8.9% (inactive) | 97.1% | -45.8% (inactive) | 126% | -0.455 (inactive) | -8.9e-05 (inactive) | 0.00612 (inactive) | 17.5% (inactive) | 24.5% (inactive)
Cc1cc(C)c2c(n1)nn1c(N3CCOCC3)cc(C)nc21 | 503 | -6.3% (inactive) | 5.7% (inactive) | 81.9% | -56.5% (inactive) | 123% | -0.0426 (active) | -2.7e-06 (inactive) | 0.00599 (inactive) | 2.18% (inactive) | 3.21% (inactive)
CN(C)c1ccc2c(c1)OC(N)=C(C#N)C2c1cccc(F)c1 (stereo not drawn) | 404 | 11.5% (inactive) | -56.1% (inactive) | 3% | -8.8% (inactive) | 103% | -0.515 (inactive) | 1.1e-05 (inactive) | 0.0134 (active) | 36.6% (inactive) | 82.9% (active)
COC(=O)c1ccc2c(=O)n(CC3CCCO3)c(=S)[nH]c2c1 (stereo not drawn) | 548 | 16% (inactive) | -9.1% (inactive) | 92.8% | -137% (inactive) | 94.3% | -0.478 (inactive) | -2.8e-05 (inactive) | 0.00617 (inactive) | 14.9% (inactive) | 12.3% (inactive)
CCOC(=O)C1CCN(Cc2ccc(OC)c(C)c2OC)CC1 | 313 | -1.3% (inactive) | -10.2% (inactive) | 107% | -41.2% (inactive) | 108% | -0.539 (inactive) | -2.1e-05 (inactive) | 0.00556 (inactive) | -3.21% (inactive) | 7.91% (inactive)
Cc1ccc(CN2C(=O)CCC2C(=O)NC2CCCC2)cc1 (stereo not drawn) | 382 | 1.3% (inactive) | 6.6% (inactive) | 103% | -19% (inactive) | 111% | -0.589 (inactive) | -3.4e-05 (inactive) | 0.00496 (inactive) | 12.8% (inactive) | 21.8% (inactive)
O=C(NCCN1C(=O)C2C3C=CC(C3)C2C1=O)N1CCOCC1 (stereo not drawn) | 549 | -4.5% (inactive) | 7.2% (inactive) | 52.3% | -8.6% (inactive) | 69.7% | -0.586 (inactive) | -1e-05 (inactive) | 0.00653 (inactive) | 3.84% (inactive) | 27.8% (inactive)
CC(Sc1nc(-c2ccccc2)cc(C(F)(F)F)n1)C(=O)N1CCCC1 (stereo not drawn) | 698 | -1.1% (inactive) | -38.4% (inactive) | 118% | -83% (inactive) | 133% | -0.506 (inactive) | 3.3e-05 (inactive) | 0.00611 (inactive) | 5.88% (inactive) | 16.9% (inactive)
O=C(C1CCCCC1)N1CCC(c2nc3c(nnn3Cc3c(F)cccc3Cl)c(=O)[nH]2)CC1 | 413 | -4.6% (inactive) | -15.9% (inactive) | 116% | -110% (inactive) | 249% | -0.454 (inactive) | -0.000123 (inactive) | 0.00666 (inactive) | 6.04% (inactive) | 27% (inactive)
Cc1cc2c(cc1C)-c1nnnn1C(C)(C)C2 | 655 | 2.4% (inactive) | 13.2% (inactive) | 91.6% | 67.5% (active) | 88.2% | -0.421 (inactive) | -3e-05 (inactive) | 0.00748 (inactive) | -16.2% (inactive) | 82.3% (active)
Cc1cc(C)n2nc[n+](C)c2n1 | 685 | -12.9% (inactive) | -10% (inactive) | 103% | -17.6% (inactive) | 120% | -0.537 (inactive) | 3.6e-05 (inactive) | 0.0066 (inactive) | -6.03% (inactive) | -6.5% (inactive)
CCCSCCCNC(=O)Cn1cc2c(n1)CCC(C)C2 (stereo not drawn) | 652 | -3.3% (inactive) | 3.5% (inactive) | 92% | 21.4% (inactive) | 103% | -0.615 (inactive) | -2.5e-05 (inactive) | 0.00719 (inactive) | -8.61% (inactive) | 10.5% (inactive)
O=C1C2C3C=CC(C3)C2C(=O)N1c1cccc(N2C(=O)C3C4C=CC(C4)C3C2=O)n1 (stereo not drawn) | 227 | 8.4% (inactive) | -5.5% (inactive) | 109% | -160% (inactive) | 137% | -0.549 (inactive) | -1.2e-05 (inactive) | 0.00682 (inactive) | 3.37% (inactive) | 21.6% (inactive)
CCc1nc2scc(-c3ccccc3)c2c(=O)n1N | 414 | 10.9% (inactive) | 0% (inactive) | 98.5% | -361% (inactive) | 142% | -0.437 (inactive) | 6.4e-05 (inactive) | 0.00592 (inactive) | -8.38% (inactive) | -30.6% (inactive)
Fc1ccc(Cn2nnc(-c3ccc(CN4CCOCC4)cc3)n2)cc1 | 299 | 4.3% (inactive) | 11.5% (inactive) | 102% | 9.3% (inactive) | 117% | -0.44 (inactive) | -1.1e-05 (inactive) | 0.00406 (inactive) | -2.6% (inactive) | -37.2% (inactive)
CCOc1ccccc1CNC(=O)CCN1C(=O)COc2ccccc21 | 630 | -1.8% (inactive) | -12.2% (inactive) | 47.7% | -71.5% (inactive) | 94.5% | -0.379 (inactive) | -2.3e-05 (inactive) | 0.00611 (inactive) | 12.2% (inactive) | 2.75% (inactive)
CC(C)Cc1cc(C(=O)Nc2c(F)cc(F)cc2Br)no1 | 783 | 7.4% (inactive) | -5% (inactive) | 114% | -4.5% (inactive) | 120% | -0.594 (inactive) | 3.8e-06 (inactive) | 0.00483 (inactive) | -6.27% (inactive) | 2.03% (inactive)
COc1cccc(-c2noc(-c3cccs3)n2)c1 | 390 | -0.7% (inactive) | 11.7% (inactive) | 110% | -29.5% (inactive) | 131% | -0.619 (inactive) | 2.2e-06 (inactive) | 0.00482 (inactive) | 6.14% (inactive) | -8.84% (inactive)
CC(C)Cc1nnc(NS(=O)(=O)c2ccc(Cl)cc2)s1 | 652 | 5.4% (inactive) | -9.3% (inactive) | 112% | -21.2% (inactive) | 112% | -0.541 (inactive) | 4.8e-06 (inactive) | 0.0081 (inactive) | 12.6% (inactive) | 27.6% (inactive)
